# Most compounds without a hit are left out; they make up all but 7.8% or so of the library.
# MARV entry inh: qHTS for inhibitors of binding or entry into cells for Marburg Virus; Marburg virus pseudotyped entry inhibition, cell reporter; Potency, µM (highest dose often 37.8 µM), for inactives: at the top dose activity change, negative = inhibition, actives largely listed as inhibitors; 300,000 tested, 1.8% active; AID 540276, 2011; calls by dose curve; tested in HEK293 cells; also: potency is read from the fitted curve at half-maximal effect
# HCV inh: qHTS Assay for Inhibitors of Hepatitis C Virus (HCV) | Huh7.5.1 HCVcc-Cre infection, luciferase reporter, 44 h | Potency, µM (doses to about 41.8 µM), for the others: at the highest dose activity change, negative = inhibition, hits mostly inhibitors | 340,000 tested, 3.4% active | AID 651820, 2012; active = well fitted inhibition curve with a large enough effect; inconclusive = small, poorly fitted or top-dose-only effect, or another doubt; inactive = no such curve, though single readings can be large or run the other way; also: potency is read from the fitted curve at half-maximal effect
#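 Whole-lifecycle infectious HCVcc-Cre system; cells 1,000/well, compound then virus (~0.5 moi) added 4 h after plating, 44 h culture. Luciferase read 15 sec following 15 min substrate incubation, room temp.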
# HCMV inh: qHTS Assay for inhibitors of the human cytomegalovirus (HCMV); 410,000 tested, 4.5% active; AID 1259415, 2018; HFF cells, HCMV-luciferase reporter, 72 h; hits give low values; activity change, negative = inhibition, % at 57.5 µM; in the data active = activity change below about -60%; inconclusive = no clear call, values can overlap the other calls; inactive = above about -39%
#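 Human foreskin fibroblasts infected with luciferase-reporter HCMV at MOI 1 PFU/cell, compounds at two doses. Luciferase measured 72 h post infection; normalized to buffer-only basal and Salinomycin (10uM) controls.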
# VACV mCherry inh: qHTS for Stage-Specific Inhibitors of Vaccinia Orthopoxvirus: mCherry Reporter Primary qHTS; Vaccinia virus mCherry reporter infection, fluorescence; Potency, µM (top dose mostly 36.5 µM), for the others: at the highest dose activity change, negative = inhibition, most hits filed as inhibitors; 310,000 tested, 0.63% active; AID 720579, 2013; calls by dose curve; tested in A549 cells; also: potency is read from the fitted curve at half-maximal effect; nearly all actives have a fitted effect of over 35% in size
# Lassa entry inh: qHTS for Inhibitors of binding or entry into cells for Lassa Virus. AID 540256, 2011. 300,000 tested, 1.2% active. Lassa virus pseudotype entry inhibition, cell reporter. Potency, µM (highest dose often 37.9 µM), for inactives: at the highest dose activity change, negative = inhibition, actives largely listed as inhibitors; calls by dose curve; tested in HEK293 cells; also: potency is read from the fitted curve at half-maximal effect; nearly all actives have a fitted effect of over 50% in size
# Vaccinia Venus: qHTS for Stage-Specific Inhibitors of Vaccinia Orthopoxvirus: Venus Reporter Primary qHTS; Vaccinia virus Venus reporter expression, fluorescence; Potency, µM (top dose mostly 36.5 µM), inactives show top-dose activity change, negative = inhibition, hits mostly inhibitors; 330,000 tested, 0.46% active; AID 720580, 2013; calls by dose curve; tested in A549 cells; also: potency is read from the fitted curve at half-maximal effect; nearly all actives have a fitted effect of over 30% in size
# An asterisk follows results filed as active; i = inactive; ? = inconclusive; nt = no result given; [ ] = remark or other dose. % is scaled to controls: 0 for no effect and ±100 for the full control effect.
SMILES,MARV entry inh,HCV inh,HCMV inh,VACV mCherry inh,Lassa entry inh,Vaccinia Venus
COc1ccccc1CNC(=O)C1CCCN(S(=O)(=O)c2ccc3c(c2)oc(=O)n3C)C1 (stereo not drawn),-6%[46.1 µM],nt,-8,-21%,3%[46.1 µM],-25%
Cc1ccc(-c2csc3ncnc(N4CCN(C(=O)c5ccco5)CC4)c23)cc1,-30%,?,-10,-3%,?,-15%
C/C(=N\NC(=O)c1c[nH]c2ccccc12)c1ccccn1,?,?,-82*,10µM*,2µM*,?
Cc1c(Cl)ccc2sc(N3CCN(C(=O)CCS(=O)(=O)c4ccc(F)cc4)CC3)nc12,nt,nt,-70*,-23%,?,?
COc1ccc(NC(=O)Cn2cc(C(=O)c3ccco3)c3ccccc32)cc1,0%,3.5µM*,-2,-24%,8%,-14%
CCOC(=O)/C=C1\CN(Cc2cc(OC)c(OC)c(OC)c2)S(=O)(=O)c2ccccc21,nt,3.2µM*,?,-2%,nt,?
CCCCCc1ccc(-c2cn(Cc3ccc4c(c3)C(=O)c3ccccc3C4=O)nn2)cc1,nt,nt,nt,-17%,nt,-13%
Cc1ccnc(N/N=C/c2ccccc2)n1,?,-1%,37,-7%,?,-13%
C[C@H]1CN([C@@H](C)CO)C(=O)c2cc(NC(=O)Cc3ccccc3)ccc2O[C@H]1CN(C)Cc1ccccc1,nt,6%,?,-14%,nt,-20%
CN(Cc1ccc(Cl)c(Cl)c1)C(=O)c1ccccc1SCC(=O)N1CCCC1,-17%[46.1 µM],-19%,-99*,-9%,-12%,-11%
O=C(N/N=C/c1sc(N2CCOCC2)nc1-c1ccccc1)c1ccc(O)cc1,-9%[46.1 µM],?,49,-8%,?,8%
Cc1cccc(C)c1Nc1nnc(SCC(=O)NC(=O)c2cccn2C)s1,0%,7%,20,-16%,16%,?
COc1ccc(C(=O)CCC(=O)N2CCN(c3cc(C)ccc3C)CC2)cc1,nt,10µM*,?,nt,nt,nt
C=CC[n+]1c(-c2ccc(Cl)cc2Cl)csc1Nc1c(C)n(C)n(-c2ccccc2)c1=O,?,13µM*,-87*,?,?,?
COc1ccc(C(=O)NCC(=O)N/N=C/c2ccco2)cc1OC,-21%[46.1 µM],-5%,13,-8%,4%[46.1 µM],5%
Cc1cc2oc(C(=O)Nc3ccc(S(=O)(=O)N(C)Cc4ccccc4)cc3)cc(=O)c2cc1C,0%[46.1 µM],nt,-4,-15%,-1%[46.1 µM],-12%
C/C(=N\NC(=O)c1ccc(N/N=C(\C)c2ccncc2)cc1)c1ccncc1,1µM*,?,-39,-16%,-3%[46.1 µM],-13%
COC1=C(C)C(=O)c2c(c(COC(N)=O)c3n2C[C@@H]2[C@@H]3N2C)C1=O (stereo partly drawn),nt,nt,nt,-28%,nt,11µM*
CCOc1ccc(NC(=O)CSc2ncc(-c3ccc(F)cc3)n2Cc2ccco2)cc1,nt,10µM*,-27,-25%,nt,-10%
CCC(C)Nc1c2c(nc3c(-c4ccccc4)c(C)nn13)CCC2 (stereo not drawn),-16%,2.2µM*,?,nt,-15%,nt
Cc1ccc(Nc2nc(CSc3nnc(-c4cccnc4)n3-c3ccccc3C)cs2)cc1,?,32µM*,4,?,?,-21%
O=C(c1cccc(Cl)c1)C1CCCN(Cc2cccc3cnccc23)C1 (stereo not drawn),?,?,-71*,-11%,-7%,-7%
CCCn1c(Sc2nnnn2-c2ccccc2)n[nH]c1=O,-12%,1%,-106*,nt,-6%,nt
N[C@@H](Cc1ccc(N(CCCl)CCCl)cc1)C(=O)O,5.8µM*,?,-27,-2%,nt,-18%
COc1ccc(NC(=O)c2cnc(SCC(=O)Nc3nc4ccc(C)cc4s3)n(C)c2=O)cc1,nt,nt,4,-2%,2%[46.1 µM],-14%

# Screens: PubChem, National Center for Advancing Translational Sciences (NCATS)
